Screening results from PubChem BioAssay.
BAZ2B block = qHTS Assay for Inhibitors of BAZ2B. Bromodomain adjacent to zinc finger domain protein 2B (Homo sapiens), Q9UIF8. Potency, µM (doses to about 114 µM), hits mostly inhibitors. AlphaScreen BAZ2B-H3K14Ac peptide displacement. 360,000 compounds, 4.4% hits; also: nearly all actives have a fitted effect of over 60% in size
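BAZ2B (50 nM) with biotin-H3(5-23)K14Ac peptide (50 nM) in PBS pH 7.4, 0.01% Tween-20, preformed 30 min, then compound 30 min at room temperature; top concentration 110uM. AlphaScreen streptavidin donor/nickel chelate acceptor beads (10 ug/mL final), 20 min dark, signal read.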
JMJD2A Tudor inh = qHTS Assay for Inhibitors of JMJD2A-Tudor Domain; 390,000 compounds, 4.4% hits; Lysine-specific demethylase 4A (Homo sapiens), O75164; AlphaScreen JMJD2A-Tudor / H3K4me3 peptide binding; AID 504339, 2011; Potency, µM (titrated, usually from 114 µM), hits mostly inhibitors; also: nearly all actives have a fitted effect of over 50% in size
HP1b chromo inh = HTS for Inhibitors of HP1-beta Chromodomain Interactions with Methylated Histone Tails. AID 540317, 2011. AlphaScreen HP1-beta / biotin-H3K9me3 peptide binding. Chromobox protein homolog 1 (Homo sapiens), P83916. Potency, µM (titrated, usually from 114 µM), hits mostly inhibitors. 390,000 compounds, 0.56% hits; also: nearly all actives have a fitted effect of over 70% in size
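HP1-beta protein (50 nM final) preincubated 30 min at room temperature with biotinylated H3(1-18)K9me3 peptide (50 nM) in PBS pH 7.4, 0.01% Tween-20, then compound added for 30 min. AlphaScreen streptavidin donor/nickel chelate acceptor beads (10 ug/mL final), 30 min dark, luminescence read.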
Sfp inh = qHTS Assay for Inhibitors of Bacillus subtilis Sfp phosphopantetheinyl transferase (PPTase) | 4'-phosphopantetheinyl transferase ffp (Bacillus subtilis), Q9F4F7 | Biochemical Sfp PPTase activity, qHTS | Potency, µM, usual class: inhibitors | 310,000 compounds, 3.5% hits;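 also: the enzyme is Sfp with the accession as filed and its product quenches rhodamine fluorescence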
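Compounds were incubated with enzyme (final 15 nM) for 15 min at room temperature before substrate addition started the reaction. Fluorescence at 525 nm excitation, 598 nm emission was recorded immediately and after 30 minutes.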
PLK1 PBD block = qHTS for Inhibitors of PLK1-PDB (polo-like kinase 1 - polo-box domain): Primary Screen; 360,000 compounds, 2.8% hits; Potency, µM, hits mostly inhibitors; Plk1 PBD binding of FITC phosphopeptide, fluorescence polarization; Serine/threonine-protein kinase PLK1 (Homo sapiens), P53350; also: series mostly up to about 57 µM; nearly all actives have a fitted effect of over 65% in size
G9a block = qHTS Assay for Inhibitors of Histone Lysine Methyltransferase G9a; Histone-lysine N-methyltransferase EHMT2 (Homo sapiens), Q96KQ7; G9a H3K9 monomethylation, AlphaScreen, 2 h; Potency, µM (titrated, usually from 102 µM), usual class: inhibitors; 350,000 compounds, 8.8% hits; also: nearly all actives have a fitted effect of over 75% in size
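Methyltransferase reactions run at room temperature for 2 h (20 nM enzyme, 500 nM biotin-H3K9 peptide, 20 uM SAM) after a 15 min compound preincubation; product detected by AlphaScreen beads and anti-H3K9me1 antibody.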
Hits are given with their value; [ ] = remark or other dose. Rows were chosen to be rich in hits. Some 12% of all compounds tested hit in one or more screens of this group. Calls follow the shape of the dose curve; as a rule, active = well fitted curve in the direction sought with a large enough effect; inconclusive = small, poorly fitted or top-dose-only effect, or another doubt; inactive = no such curve, though single readings can be large; an effect the other way counts as inactive or inconclusive.

For COc1cc(-c2nnc3sc(Cc4ccccc4)nn23)cc(OC)c1OC the results were BAZ2B block inactive, JMJD2A Tudor inh inconclusive, HP1b chromo inh inconclusive, Sfp inh inactive, PLK1 PBD block 27µM and G9a block 35µM.
Cc1ccc(OCCCSc2nc(-c3ccc(C(C)(C)C)cc3)nc3cc(=O)[nH]n23)cc1C was read as BAZ2B block 45µM, JMJD2A Tudor inh 25µM, HP1b chromo inh inconclusive and G9a block inactive.
For COc1ccc(S(=O)(=O)N2CCOC23CCN(S(=O)(=O)c2ccc(Cl)cc2)CC3)cc1 the results were BAZ2B block inactive, JMJD2A Tudor inh inactive, HP1b chromo inh inactive, PLK1 PBD block inactive and G9a block inactive[0.501 µM].
`Cc1cc(-c2n[nH]c(=S)n2-c2ccc(F)cc2)nn1C` gave BAZ2B block inactive, JMJD2A Tudor inh 25µM, HP1b chromo inh inactive, Sfp inh inactive, PLK1 PBD block inactive and G9a block inconclusive.
For CCOC(=O)C1(C)/C(=N/Nc2ccccc2OC)C(=O)C(=O)N1c1ccccc1 (configuration not stated) the results were BAZ2B block 40µM, JMJD2A Tudor inh 25µM, HP1b chromo inh 40µM, Sfp inh inactive, PLK1 PBD block inactive and G9a block 4.5µM.
Screening Cc1cc(NC(=O)CSc2nnnn2-c2ccc(C(C)C)cc2)no1 returned BAZ2B block inactive, JMJD2A Tudor inh inconclusive, HP1b chromo inh inactive, Sfp inh inactive, PLK1 PBD block 26.7µM and G9a block inactive.
Screening CCOC(=O)C1=C(C)N=C2SC(C(=O)OC)=CC(=O)N2C1c1ccc(F)cc1 (configuration not stated) returned BAZ2B block inconclusive, JMJD2A Tudor inh 25.1µM, HP1b chromo inh inconclusive, Sfp inh inconclusive, PLK1 PBD block inactive and G9a block inconclusive.
CN(C)CCNCc1ccc(OC2CCCC2)cc1 was read as BAZ2B block inactive, JMJD2A Tudor inh inactive, HP1b chromo inh inactive, Sfp inh inactive, PLK1 PBD block inactive and G9a block 79µM.
Screening CCn1cc(C2Nc3ccccc3C(=O)N2O)c(C)n1 (configuration not stated) returned BAZ2B block inactive, JMJD2A Tudor inh inactive, HP1b chromo inh inactive, Sfp inh inactive, PLK1 PBD block inactive and G9a block 18µM.
CCC(C)(C)C1CCC2(CC1)NC(=O)N(CC(=O)NC(C)CCc1ccccc1)C2=O (configuration not stated) was read as BAZ2B block inactive, JMJD2A Tudor inh inactive, HP1b chromo inh inactive, PLK1 PBD block inactive and G9a block inconclusive.
CCCC(=O)Nc1cccc(-c2nc3cc(C)c(C)cc3o2)c1C was read as BAZ2B block inactive, JMJD2A Tudor inh inactive, HP1b chromo inh inactive and G9a block inactive.
Screening COc1cc(C(=O)N/N=C(\C)Cn2nc([N+](=O)[O-])cc2C)ccc1O returned BAZ2B block inactive, JMJD2A Tudor inh inactive, HP1b chromo inh inconclusive, Sfp inh inactive, PLK1 PBD block inactive and G9a block inactive.
Screening O=C(Nc1ccc(C(F)(F)F)cc1)N1CCN(c2ccnc3cc(Cl)ccc23)CC1 returned BAZ2B block inactive, JMJD2A Tudor inh inactive, HP1b chromo inh inactive, Sfp inh inactive, PLK1 PBD block inactive and G9a block inactive.
`CNc1n[nH]c(=S)s1` gave BAZ2B block inactive, JMJD2A Tudor inh 5µM, HP1b chromo inh 25µM, Sfp inh 35µM, PLK1 PBD block inactive and G9a block 3.5µM.
Screening Cc1ccc(C(=O)NCCCNCCCNC(=O)c2ccc(C)nc2)cn1 returned BAZ2B block inactive, JMJD2A Tudor inh inactive, HP1b chromo inh inactive, Sfp inh inactive, PLK1 PBD block inactive and G9a block inactive.
`CCc1ccc(NC(=O)Nc2ccccc2OCc2cc(=O)n3ccccc3n2)cc1` gave BAZ2B block inactive, JMJD2A Tudor inh inactive, HP1b chromo inh inactive and G9a block inactive.
For Cn1c(=O)c2c(SCc3cccnc3)nc(CC(C)(C)C)nc2n(C)c1=O the results were BAZ2B block inactive, JMJD2A Tudor inh inactive, HP1b chromo inh inactive, Sfp inh 56µM, PLK1 PBD block inactive and G9a block inactive.
`COc1ccccc1N1C(=O)c2cccnc2C1=O` gave BAZ2B block inconclusive, JMJD2A Tudor inh inactive, HP1b chromo inh inactive, Sfp inh inactive, PLK1 PBD block inactive and G9a block inactive.
CCCCn1c(N)c(N(CCOC)C(=O)COC(=O)c2ccccc2OCC)c(=O)[nH]c1=O was read as BAZ2B block inactive, JMJD2A Tudor inh inactive, HP1b chromo inh inactive, Sfp inh inactive, PLK1 PBD block inactive and G9a block inactive.
`O=c1c(S(=O)(=O)c2cccc(Cl)c2)cn(Cc2ccccc2)c2cc(N3CCOCC3)c(F)cc12` gave BAZ2B block inactive, JMJD2A Tudor inh inactive, HP1b chromo inh inactive and G9a block inactive.
For Cc1ccccc1N1CCN(Cc2c[nH]c3ccccc23)CC1 the results were BAZ2B block inconclusive, JMJD2A Tudor inh 5.01µM, HP1b chromo inh inconclusive, Sfp inh inactive, PLK1 PBD block inactive and G9a block 31.6µM.
`CCOc1ccc(-c2n[nH]c(=S)o2)cc1` gave JMJD2A Tudor inh inconclusive, HP1b chromo inh inactive, Sfp inh inactive, PLK1 PBD block inactive and G9a block 5.01µM.
`CCOC(=O)c1[nH]c(C)c(C(=O)N2CCN(c3cccc(Cl)c3)CC2)c1C` gave BAZ2B block 50µM, JMJD2A Tudor inh inconclusive, HP1b chromo inh inactive, Sfp inh inactive, PLK1 PBD block inactive and G9a block inconclusive.
`CC12CCC(C(=O)NNc3ccccc3)(OC1=O)C2(C)C` (configuration not stated) gave BAZ2B block inactive, JMJD2A Tudor inh inactive, HP1b chromo inh inactive, Sfp inh inactive, PLK1 PBD block inactive and G9a block 56µM.
C=CCC[C@@H](Cc1ccc(F)cc1)C(=O)OC[C@@H](Cc1c[nH]c2ccccc12)NC(=O)[C@H](CC=C)CC(=O)N[C@H](CO)Cc1ccccc1 was read as JMJD2A Tudor inh inactive, HP1b chromo inh inactive and PLK1 PBD block inactive.
C/C(CCN1CCCCc2nc(C)c(C)cc21)=N\OC[C@@H](C)[C@H](OCc1ccccc1)C(C)C was read as Sfp inh inactive.
Screening CCn1cnc2c([N+](=O)[O-])c(NS(=O)(=O)c3ccc(C)cc3)ccc21 returned BAZ2B block inactive, JMJD2A Tudor inh inactive, HP1b chromo inh inactive, PLK1 PBD block inactive and G9a block inactive[2.33 µM].
COC(=O)C1=C(C(=O)OC)[C@@H]2N(C)c3ccccc3[C@@]23C[C@@H](C(=O)OC)N(C(=O)c2cccs2)C3=N1 was read as BAZ2B block inconclusive, JMJD2A Tudor inh inconclusive, HP1b chromo inh inactive, Sfp inh inactive, PLK1 PBD block inactive and G9a block inactive.
